This note sets out measurements from PubChem BioAssay (NCI).

Among the test systems are RPMI-8226 leukemia; OVCAR-8 ovarian; OVCAR-5 ovarian; OVCAR-4 ovarian; SK-OV-3 ovarian; IGROV1 ovarian; OVCAR-3 ovarian; HS 578T breast; NCI/ADR-RES ovarian; T-47D breast; BT-549 breast; MDA-MB-435 melanoma; SW-620 colon; MCF7 breast; HCT-116 colon; HCC-2998 colon; KM12 colon.
Holding throughout (assay): NCI-60 one-dose screen, 48 h (100 = growth as untreated, 0 = no growth, -100 = all killed)
Common to all, as to settings: 10 µM unless noted

This is part of a sample that, as a whole, favours compounds with a hit. Of some 83,000 tested, about 20% had one in any assay.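 Single-concentration screen, 48 h exposure, 96-well plates. Endpoint: percent growth. Below 10 = active.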 A number with no mark means an inactive call. Active and inactive are the calls of the source.

Consider `Cc1cc(NCCCNc2ccnc3cc(Cl)ccc23)nc(N2CCN(C)CC2)n1`, for which the growth in the experiment with RPMI-8226 leukemia was 38.5%; in the experiment with OVCAR-8 ovarian it was 77.1%; with OVCAR-5 ovarian, 86.6%; in the experiment with OVCAR-4 ovarian, 59.5%; with SK-OV-3 ovarian, 106%; in the experiment on IGROV1 ovarian it was 83.1%. For the same molecule, the growth in the experiment on OVCAR-3 ovarian was 80%; in the experiment with HS 578T breast, 91.9%; in the experiment on NCI/ADR-RES ovarian, 107%; in the experiment on T-47D breast it was 81.4%; in the experiment with BT-549 breast, 95.6%; with MDA-MB-435 melanoma, 46%. The growth is 37.3% in the experiment with SW-620 colon; 33.1% in the experiment with MCF7 breast; 18.5% in the experiment with HCT-116 colon; 48.9% with HCC-2998 colon; 52.6% with KM12 colon.
Turning to `CCC(C)CC(C)C(=O)c1c(O)ccn(O)c1=O` (stereo not drawn), the growth with RPMI-8226 leukemia was 11.7%; in the experiment on OVCAR-8 ovarian, 17.8%; in the experiment on OVCAR-5 ovarian, 72.8%; with OVCAR-4 ovarian it was 30.3%; with SK-OV-3 ovarian, 65.3%; in the experiment on IGROV1 ovarian it was 24.2%. Moreover, the growth in the experiment with OVCAR-3 ovarian is 19%; in the experiment on HS 578T breast, 62%; with NCI/ADR-RES ovarian it was 4.73% (active); in the experiment with T-47D breast, 35.5%; in the experiment with BT-549 breast, 35.6%; in the experiment with MDA-MB-435 melanoma, 46.8%. The growth with SW-620 colon is 25%; in the experiment on MCF7 breast it was 18.9%; with HCT-116 colon, 22.7%; with HCC-2998 colon, 89.7%; with KM12 colon it was 34.2%.
In the case of `COc1cc(-c2cc(C(=O)Nc3nc4ccccc4s3)nc3cc(-c4ccccc4)nn23)cc(OC)c1OC`, the growth in the experiment on RPMI-8226 leukemia is 73.7%; with OVCAR-8 ovarian, 60.2%; in the experiment on OVCAR-5 ovarian, 106%; in the experiment on OVCAR-4 ovarian it was 82.5%; in the experiment with SK-OV-3 ovarian, 97.7%; with IGROV1 ovarian, 99.7%. For the same molecule, the growth is 48.1% with OVCAR-3 ovarian; 62.1% with HS 578T breast; 73.3% in the experiment on NCI/ADR-RES ovarian; 83.7% in the experiment with T-47D breast; 59.6% with BT-549 breast; 31% in the experiment with MDA-MB-435 melanoma. The growth in the experiment with SW-620 colon was 55.7%; in the experiment on MCF7 breast, 72.9%; in the experiment on HCT-116 colon, 57.8%; with HCC-2998 colon, 85.6%; with KM12 colon it was 45.3%.
As to `O=NC1CC=CCC1c1ccccc1` (stereo not drawn), the growth in the experiment with RPMI-8226 leukemia was 114%; with OVCAR-8 ovarian, 108%; with OVCAR-5 ovarian it was 94.5%; in the experiment on OVCAR-4 ovarian, 106%; in the experiment with SK-OV-3 ovarian, 111%; in the experiment with IGROV1 ovarian it was 111%. Moreover, the growth in the experiment with OVCAR-3 ovarian was 118%; in the experiment on HS 578T breast, 125%; in the experiment with NCI/ADR-RES ovarian, 104%; in the experiment on T-47D breast it was 111%; in the experiment with BT-549 breast, 105%; in the experiment with MDA-MB-435 melanoma it was 112%. The growth with SW-620 colon was 105%; with MCF7 breast it was 108%; in the experiment on HCT-116 colon, 95.6%; in the experiment with HCC-2998 colon, 104%; in the experiment on KM12 colon, 112%.
Turning to `Fc1ccc(-c2nnc(/C=C/c3cn(-c4ccccc4)nc3-c3ccccc3)o2)cc1`, the growth is 104% with RPMI-8226 leukemia; 98.2% with OVCAR-8 ovarian; 82.2% in the experiment on OVCAR-5 ovarian; 114% in the experiment with OVCAR-4 ovarian; 85.5% in the experiment on SK-OV-3 ovarian; 97.7% with IGROV1 ovarian. In addition, the growth in the experiment on OVCAR-3 ovarian was 119%; with HS 578T breast, 96.9%; with NCI/ADR-RES ovarian it was 88.2%; with T-47D breast, 72.6%; with BT-549 breast, 86.6%; with MDA-MB-435 melanoma, 100%. For the same molecule, the growth with SW-620 colon was 86.6%; in the experiment on MCF7 breast, 94%; in the experiment on HCT-116 colon, 57%; in the experiment with HCC-2998 colon it was 95%; in the experiment on KM12 colon, 102%.
On to `COc1cc(C2C=C(c3ccc(C)cc3)Nc3nc(SC)[nH]c(=O)c32)ccc1Oc1ccnc2cc(Cl)ccc12` (stereo not drawn), for which the growth with RPMI-8226 leukemia was 65.6%; in the experiment on OVCAR-8 ovarian, 83.4%; in the experiment on OVCAR-5 ovarian, 84.3%; with OVCAR-4 ovarian it was 86.3%; in the experiment with SK-OV-3 ovarian it was 106%; in the experiment with IGROV1 ovarian, 90.5%. Also, the growth in the experiment on OVCAR-3 ovarian was 81.1%; with HS 578T breast it was 90.8%; in the experiment with NCI/ADR-RES ovarian it was 72.6%; in the experiment with T-47D breast, 82.3%; in the experiment on BT-549 breast, 87.9%; in the experiment with MDA-MB-435 melanoma, 55.3%. Further, the growth in the experiment on SW-620 colon was 93.3%; with MCF7 breast it was 56.9%; in the experiment with HCT-116 colon, 64.5%; with HCC-2998 colon, 95.9%; in the experiment with KM12 colon, 60.5%.
For the molecule `O=C1C[C@@H]2/C(=C(O)\C=C\c3ccccc3)C(=O)C=C[C@@H]2O1`, the growth is 32.5% in the experiment with RPMI-8226 leukemia; 8.54% (active) in the experiment on OVCAR-8 ovarian; 51.5% with OVCAR-5 ovarian; 37.5% in the experiment on OVCAR-4 ovarian; 86.1% in the experiment on SK-OV-3 ovarian; -52.6% (active) in the experiment on IGROV1 ovarian. Besides, the growth with OVCAR-3 ovarian is -46.2% (active); in the experiment on HS 578T breast, -2.33% (active); in the experiment on NCI/ADR-RES ovarian it was 7.67% (active); in the experiment on T-47D breast, 16.7%; in the experiment on BT-549 breast it was -40.5% (active); with MDA-MB-435 melanoma it was -31.6% (active). The growth with SW-620 colon was -33.2% (active); with MCF7 breast, 6.03% (active); with HCT-116 colon, -90.6% (active); with HCC-2998 colon, 99.6%; in the experiment with KM12 colon, -91% (active).
As to `COc1ncc(-c2ccc3nccc(C#CCN4CCN(S(C)(=O)=O)CC4)c3c2)cc1NS(=O)(=O)c1ccc(F)cc1F`, the growth in the experiment on RPMI-8226 leukemia was -30.1% (active); with OVCAR-8 ovarian, 7.2% (active); in the experiment with OVCAR-5 ovarian, 11.3%; in the experiment on OVCAR-4 ovarian, 8.24% (active); with SK-OV-3 ovarian it was -11.1% (active); in the experiment with IGROV1 ovarian, -35.9% (active). Also, the growth in the experiment on OVCAR-3 ovarian was -20.7% (active); with HS 578T breast it was -13.9% (active); in the experiment on NCI/ADR-RES ovarian, 6.28% (active); in the experiment on T-47D breast, 3.5% (active); in the experiment with BT-549 breast, -17.6% (active); in the experiment on MDA-MB-435 melanoma it was -23% (active). In addition, the growth was 0.433% (active) in the experiment with SW-620 colon; 6.88% (active) in the experiment on MCF7 breast; -10.4% (active) in the experiment on HCT-116 colon; -37% (active) in the experiment with HCC-2998 colon; -57.2% (active) in the experiment on KM12 colon.
For the molecule `COc1cc(/C=C/C(=O)Nc2cccnc2Nc2cc(OC)c(OC)c(OC)c2)cc(OC)c1OC`, the growth with RPMI-8226 leukemia was 66.9%; in the experiment with OVCAR-8 ovarian, 84.1%; in the experiment on OVCAR-5 ovarian, 99.3%; in the experiment on OVCAR-4 ovarian it was 92.7%; in the experiment on SK-OV-3 ovarian, 112%; with IGROV1 ovarian, 112%. Also, the growth with OVCAR-3 ovarian is 114%; in the experiment with HS 578T breast it was 96.6%; in the experiment on NCI/ADR-RES ovarian it was 83.5%; in the experiment on T-47D breast it was 100%; with BT-549 breast it was 96.7%; in the experiment with MDA-MB-435 melanoma, 96.6%. The growth with SW-620 colon is 99.1%; with MCF7 breast it was 87.9%; in the experiment with HCT-116 colon it was 88.6%; with HCC-2998 colon it was 97%; in the experiment on KM12 colon, 103%.
